# Measurements: the supplement of paper PMC8728848
# This is one part of a sample in which the strongest signals are shown more often than they occur.
# B1: Epa3to1 (Candida glabrata) (protein)
# chain: MGSSHHHHHHSSGLVPRGSHMKRELSSQNPFGYPIGCSPQDVAIIPGLTMELYSYPIVSGTPPNCYDASYVDPEYPRTGYLKRKMVGKSTGVTGNLNYKYSVEKACMVKYGNLPAGYNYNEPLTVSNFTMILYGYFKAQTTGLHTFFVNADDLLYINFGAGNAFDCCKREDSKTKLGEYVAYDIWHVDSSKNKVSLFLEKDLYYPIRMFFNNREYDSSLDLSFSVNGATDQISDFSGYLYSVPDQPDTCPAHIGYDTTCR
# How the values were obtained:
# Assay in all cases: glycan array binding signal (z-score within array); higher = stronger binding
# Conditions in all cases: glycan notation: IUPAC condensed, linker removed
# [1] = target: Gal(b1-4)GlcNAc(b1-3)[Fuc(a1-3)GlcNAc(b1-6)]Gal(b1-4)Glc
# Procedure, shortened: (§1)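 The Consortium for Functional Glycomics database supplied 3228 glycan arrays, of which those lacking an available protein sequence were dropped. The binding signal, a within-array Z-score, was averaged across arrays of the same protein sequence and across linkers. Negative scores can be read as non-binding.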
# [2] = target: Gal(b1-4)GlcNAc(b1-6)Gal(b1-4)GlcNAc
# Procedure, shortened: as §1
# Gal3S6S(b1-4)GlcNAc = target: Gal3S6S(b1-4)GlcNAc
# Procedure, shortened: as §1
# Gal6S(b1-3)GlcNAc6S = target: Gal6S(b1-3)GlcNAc6S
# Procedure, shortened: as §1
# Gal6S(b1-4)Glc6S = target: Gal6S(b1-4)Glc6S
# Procedure, shortened: as §1
# Gal6S(b1-4)GlcNAc6S = target: Gal6S(b1-4)GlcNAc6S
# Procedure, shortened: as §1
# GalNAc(b1-3)Gal = target: GalNAc(b1-3)Gal
# Procedure, shortened: as §1
# GlcA(b1-6)Gal = target: GlcA(b1-6)Gal
# Procedure, shortened: as §1
# [3] = target: GlcNAc(a1-4)Gal(b1-3)GlcNAc
# Procedure, shortened: as §1
# [4] = target: GlcNAc(a1-4)Gal(b1-4)GlcNAc
# Procedure, shortened: as §1
# [5] = target: GlcNAc(a1-4)Gal(b1-4)GlcNAc(b1-3)Gal(b1-4)[Fuc(a1-3)]GlcNAc(b1-3)Gal(b1-4)[Fuc(a1-3)]GlcNAc
# Procedure, shortened: as §1
# [6] = target: GlcNAc(b1-2)[GlcNAc(b1-6)]Man(a1-6)[GlcNAc(b1-2)Man(a1-3)]Man(b1-4)GlcNAc(b1-4)GlcNAc
# Procedure, shortened: as §1
# GlcNAc(b1-3)Fuc = target: GlcNAc(b1-3)Fuc
# Procedure, shortened: as §1
# [7] = target: GlcNAc(b1-3)Gal(b1-4)GlcNAc(b1-3)GalNAc
# Procedure, shortened: as §1
# [8] = target: GlcNAc(b1-4)GlcNAc(b1-4)GlcNAc(b1-4)GlcNAc(b1-4)GlcNAc
# Procedure, shortened: as §1
# [9] = target: Neu5Ac(a2-3)Gal(b1-4)GlcNAc(b1-6)[Neu5Ac(a2-3)Gal(b1-3)]GalNAc
# Procedure, shortened: as §1
# [10] = target: Neu5Ac(a2-3)Gal(b1-4)GlcNAc6S
# Procedure, shortened: as §1
# [11] = target: Neu5Ac(a2-3)[GalNAc(b1-4)]Gal(b1-4)GlcNAc
# Procedure, shortened: as §1
# [12] = target: Neu5Ac(a2-6)Gal(b1-4)GlcNAc(b1-2)Man
# Procedure, shortened: as §1
# [13] = target: Neu5Ac(a2-6)Gal(b1-4)GlcNAc(b1-3)Gal(b1-3)GlcNAc
# Procedure, shortened: as §1
# [14] = target: Neu5Ac(a2-6)Gal(b1-4)GlcNAc(b1-3)Gal(b1-4)GlcNAc(b1-3)Gal(b1-4)GlcNAc(b1-2)Man(a1-3)[Neu5Ac(a2-6)Gal(b1-4)GlcNAc(b1-3)Gal(b1-4)GlcNAc(b1-3)Gal(b1-4)GlcNAc(b1-2)Man(a1-6)]GalNAc
# Procedure, shortened: as §1
# [15] = target: Neu5Ac(a2-6)GalNAc(b1-4)GlcNAc6S
# Procedure, shortened: as §1
# [16] = target: Neu5Ac(a2-8)Neu5Ac(a2-8)Neu5Ac(a2-3)Gal(b1-4)Glc
# Procedure, shortened: as §1
binder,measurement,setting,value
B1,glycan array binding signal (z-score),[1],2.39
same,glycan array binding signal (z-score),[2],0.054
same,glycan array binding signal (z-score),Gal3S6S(b1-4)GlcNAc,0.487
same,glycan array binding signal (z-score),Gal6S(b1-3)GlcNAc6S,4.12
same,glycan array binding signal (z-score),Gal6S(b1-4)Glc6S,6.81
same,glycan array binding signal (z-score),Gal6S(b1-4)GlcNAc6S,9.56
same,glycan array binding signal (z-score),GalNAc(b1-3)Gal,0.105
same,glycan array binding signal (z-score),GlcA(b1-6)Gal,0.35
same,glycan array binding signal (z-score),[3],-0.807
same,glycan array binding signal (z-score),[4],-0.345
same,glycan array binding signal (z-score),[5],-0.037
same,glycan array binding signal (z-score),[6],-0.435
same,glycan array binding signal (z-score),GlcNAc(b1-3)Fuc,-0.291
same,glycan array binding signal (z-score),[7],0.229
same,glycan array binding signal (z-score),[8],4.95
same,glycan array binding signal (z-score),[9],-0.382
same,glycan array binding signal (z-score),[10],-0.83
same,glycan array binding signal (z-score),[11],-0.706
same,glycan array binding signal (z-score),[12],-0.272
same,glycan array binding signal (z-score),[13],4.57
same,glycan array binding signal (z-score),[14],0.07
same,glycan array binding signal (z-score),[15],-0.365
same,glycan array binding signal (z-score),[16],0.154
